For 67 compounds, cytotoxicity call results are on record in the antibiotic and cytotoxicity screens of Wong et al. (2023).

The structures appear in SMILES notation. Out of some 39,000 compounds screened, about 1,500 (3.8%) were called active. The sample as a whole holds a higher share of actives than the screen did.

The subject of this test is HSkMC (human skeletal muscle cells). Description: cytotoxicity call (relative viability < 0.9). Conditions: 10 µM.
As to `Cc1noc(C)c1NC(=O)Nc1ccc2c(c1)C(=O)N([C@@H](C)CO)C[C@H](C)[C@@H](CN(C)C(=O)Nc1cccc3ccccc13)OCCCC[C@H](C)O2`, the cytotoxicity call was “inactive”.
Next, `COc1cnc(SC)n(C)c1=O`: “inactive”; `COc1ccc(S(=O)(=O)N(C)C[C@@H]2Oc3ccc(NC(=O)NC(C)C)cc3CC(=O)N([C@H](C)CO)C[C@@H]2C)cc1`: “inactive”.
For the compound `Cn1nnnc1SCC(=O)Nc1ncccn1`, the cytotoxicity call was “inactive”.
Next, `C[C@H]1CN([C@@H](C)CO)C(=O)CCCn2cc(nn2)CO[C@@H]1CN(C)C(=O)c1ccc(N2CCN(C)CC2)cc1`: “inactive”; `C[C@H](CO)N1C[C@H](C)[C@H](CN(C)CC2CCCCC2)OCCCC[C@H](C)Oc2ccc(NC(=O)Nc3ccc(F)cc3)cc2C1=O`: “active”.
As to `Cc1ccc(S(=O)(=O)Nc2ccc3c(c2)C(=O)N([C@H](C)CO)C[C@@H](C)[C@@H](CN(C)Cc2ccc(C(F)(F)F)cc2)OCCCC[C@H](C)O3)cc1`, the cytotoxicity call was “inactive”.
Next, `COc1ccc(-c2cn(CCNC(=O)[C@H](Cc3ccccc3)NS(=O)(=O)c3ccc(C)cc3)nn2)cc1OC`: “inactive”; `C[C@@H]1CN([C@@H](C)CO)C(=O)c2cc(NC(=O)Cc3ccccc3)ccc2O[C@@H]1CN(C)Cc1ccc(Oc2ccccc2)cc1`: “active”.
For `C[C@H](CO)N1C[C@H](C)[C@@H](CN(C)S(C)(=O)=O)Oc2ccc(NC(=O)Nc3ccccc3)cc2CC1=O`, the cytotoxicity call is “inactive”.
The value for `CCCCCCO[C@H](C)c1c(c/2[nH]c1/C=C/1\N=C(/C=C/3\NC4=C(CC(=O)C4=C3C)C3=N/C(=C2)[C@@H](C)[C@@H]3CCC(=O)O)C(=C1C)CC)C` was “active”; that for `C[C@@H]1CN([C@H](C)CO)C(=O)c2cccc(NC(=O)Nc3ccc(C(F)(F)F)cc3)c2O[C@@H]1CN(C)CC1CCCCC1` was “active”.
The value for `Cc1ccc(OCCn2c(CC(C)(C)C)nc3ccccc32)cc1` was “inactive”.
As to `C[C@H](CO)N1C[C@H](C)[C@H](CN(C)C(=O)Nc2ccc(C(F)(F)F)cc2)Oc2c(NC(=O)Nc3ccccc3)cccc2C1=O`, the cytotoxicity call is “inactive”.
Next, `COc1ccc(CN(C)C[C@H]2Oc3ccc(NC(=O)Nc4cccc5ccccc45)cc3CC(=O)N([C@@H](C)CO)C[C@H]2C)cc1`: “inactive”; `C[C@@H]1CN([C@@H](C)CO)C(=O)c2cccc(NC(=O)CCCCCC(=O)Nc3ccccc3N)c2O[C@@H]1CN(C)Cc1ccccc1`: “inactive”; `O=C(Nc1ccc(F)cc1)N[C@@H]1C[C@@H]2O[C@H](CO)CC[C@@H]2O[C@@H]1CCc1ccc(-c2ccccc2)cc1`: “inactive”.
The value for `C[C@@H]1CCCCO[C@@H](CN(C)Cc2ccc(C(F)(F)F)cc2)[C@@H](C)CN([C@@H](C)CO)C(=O)c2cc(NC(=O)NC3CCCCC3)ccc2O1` was “active”; that for `O=C1CN(S(=O)(=O)Cc2ccccc2)C[C@H]2[C@@H](c3ccc(C#Cc4cccc(F)c4)cc3)[C@H](CO)N12` was “inactive”; that for `COc1ccc(C#Cc2ccc3c(c2)[C@]2(C(=O)N3)[C@H](c3ccccc3OCCO)N3[C@H](c4ccccc4)[C@H](c4ccccc4)OC(=O)[C@H]3[C@@H]2C(=O)NC[C@H](O)c2ccccc2)cc1` was “inactive”.
Turning to `COc1ccc(NC(=O)N(C)C[C@H]2OCCCC[C@@H](C)Oc3ccc(NC(=O)CCC(F)(F)F)cc3C(=O)N([C@H](C)CO)C[C@H]2C)cc1`, the cytotoxicity call was “inactive”.
The value for `Cc1ccc(S(=O)(=O)N[C@@H](Cc2ccccc2)C(=O)NCCCn2cc(C(=O)NO)nn2)cc1` was “inactive”; that for `C[C@@H]1CN([C@H](C)CO)C(=O)Cc2cc(NS(C)(=O)=O)ccc2O[C@H]1CN(C)S(=O)(=O)c1cccs1` was “inactive”.
In the case of `C[C@@H]1CCCCO[C@@H](CN(C)C(=O)CCC(F)(F)F)[C@@H](C)CN([C@@H](C)CO)C(=O)c2cc(NC(=O)Nc3ccccc3)ccc2O1`, the cytotoxicity call was “inactive”.
The value for `C[C@@H]1CN([C@H](C)CO)C(=O)c2cc(NS(=O)(=O)c3ccc(Cl)cc3)ccc2O[C@@H](C)CCCCO[C@H]1CN(C)C(=O)C1CCCCC1` was “inactive”; that for `C[C@H](CO)N1C[C@H](C)[C@@H](CN(C)C(=O)Nc2cccc3ccccc23)Oc2ccc(NC(=O)Nc3ccccc3)cc2CC1=O` was “active”; that for `C[C@@H]1CN([C@@H](C)CO)C(=O)c2cc(NC(=O)Nc3cccc4ccccc34)ccc2O[C@@H](C)CCCCO[C@@H]1CN(C)C(=O)C1CCCCC1` was “active”.
As to `C[C@@H]1CN([C@H](C)CO)C(=O)Cc2cc(NC(=O)c3ccncc3)ccc2O[C@@H]1CN(C)S(=O)(=O)c1ccc(F)cc1`, the cytotoxicity call was “inactive”.
Next, `C[C@@H]1CCCCO[C@@H](CN(C)C(=O)Nc2cccc3ccccc23)[C@H](C)CN([C@H](C)CO)C(=O)c2cc(NS(=O)(=O)c3cccs3)ccc2O1`: “inactive”; `C[C@H]1CN([C@@H](C)CO)C(=O)Cc2cc(NS(=O)(=O)c3cccs3)ccc2O[C@@H]1CN(C)Cc1ccc(Oc2ccccc2)cc1`: “inactive”.
As for `CN(Cc1ccc(/C=C/C(=O)Nc2ccc(-c3cccs3)cc2N)cc1)CC12CC3CC(CC(C3)C1)C2`, the cytotoxicity call was “inactive”.
The value for `O=C(C[C@@H]1C[C@H]2c3cc(NS(=O)(=O)c4ccc(F)cc4)ccc3O[C@H]2[C@H](CO)O1)NCCN1CCCCC1` was “inactive”; that for `C=c1cc(C)ccc1=C1NN=C(NC(C)=O)O1` was “inactive”; that for `C[C@H]1CCCCO[C@@H](CN(C)C(=O)Nc2ccc(C(F)(F)F)cc2)[C@@H](C)CN([C@@H](C)CO)C(=O)c2cc(NS(=O)(=O)c3ccc(Cl)cc3)ccc2O1` was “inactive”.
As for `CN(C)CCCNC(=O)C[C@H]1CC[C@H]2[C@@H](COC[C@@H](O)CN2S(=O)(=O)c2ccc(Cl)cc2)O1`, the cytotoxicity call is “inactive”.
As to `Cc1noc(C)c1NC(=O)Nc1ccc2c(c1)C(=O)N([C@H](C)CO)C[C@H](C)[C@H](CN(C)Cc1ccc(Oc3ccccc3)cc1)O2`, the cytotoxicity call was “inactive”.
On to `CNC(=O)C(=O)Nc1cc(Cl)ccc1C#N`, for which the cytotoxicity call was “inactive”.
For the compound `CCC1(O)C(=O)OCc2c1cc1n(c2=O)Cc2cc3c(CN(C)C)c(O)ccc3nc2-1.Cl` (configuration not stated), the cytotoxicity call is “inactive”.
The value for `C[C@H]1CN([C@@H](C)CO)C(=O)c2cc(NS(=O)(=O)c3cn(C)cn3)ccc2O[C@H]1CN(C)C(=O)Nc1ccccc1` was “inactive”.
`COc1ccc(S(=O)(=O)N(C)C[C@@H]2Oc3ccc(NS(=O)(=O)c4cn(C)cn4)cc3C(=O)N([C@@H](C)CO)C[C@@H]2C)cc1`: the cytotoxicity call is “inactive”.
`C[C@H](CO)N1C[C@H](C)[C@@H](CN(C)Cc2ccc(Cl)c(Cl)c2)Oc2ccc(NC(=O)Nc3ccc(C(F)(F)F)cc3)cc2C1=O`: the cytotoxicity call was “active”.
In the case of `CCOc1cc2ncc(C#N)c(Nc3ccc(OCc4ccccn4)c(Cl)c3)c2cc1NC(=O)/C=C/CN(C)C`, the cytotoxicity call is “active”.
As for `N#C[C@@H]1N[C@H](CO)[C@H]1c1ccccc1`, the cytotoxicity call is “inactive”.
Consider `CCCC(=O)Nc1ccc2c(c1)C(=O)N(C)C[C@H](OC)[C@@H](C)CN(S(=O)(=O)c1cn(C)cn1)[C@@H](C)CO2`, for which the cytotoxicity call was “inactive”.
The value for `C[C@H]1[C@H]([Si](C)(C)F)[C@@H](CC(=O)N2Cc3ccccc3C[C@H]2CO)O[C@]12C(=O)N(c1ccccc1)c1ccccc12` was “inactive”; that for `Cc1ccc(OC(=O)N(C)C[C@@H]2OCc3ccccc3-c3ccccc3C(=O)N([C@@H](C)CO)C[C@@H]2C)cc1` was “inactive”; that for `COc1ccc(S(=O)(=O)N(C)C[C@H]2OCCCC[C@@H](C)Oc3ccc(NC(=O)c4ccccc4)cc3C(=O)N([C@H](C)CO)C[C@@H]2C)cc1` was “inactive”.
As for `C[C@H](CO)N1C[C@H](C)[C@@H](CN(C)Cc2ccc(C(F)(F)F)cc2)OCCCC[C@H](C)Oc2ccc(NS(=O)(=O)c3ccc(F)cc3)cc2C1=O`, the cytotoxicity call was “inactive”.
Next, `CC(C)CC(NC(=O)C(C)NC(=O)CNC(=O)C(NC=O)C(C)C)C(=O)NC(C)C(=O)NC(C(=O)NC(C(=O)NC(C(=O)NC(Cc1c[nH]c2ccccc12)C(=O)NC(CC(C)C)C(=O)NC(Cc1c[nH]c2ccccc12)C(=O)NC(CC(C)C)C(=O)NC(Cc1c[nH]c2ccccc12)C(=O)NC(CC(C)C)C(=O)NC(Cc1c[nH]c2ccccc12)C(=O)NCCO)C(C)C)C(C)C)C(C)C` (configuration not stated) [GRAMICIDIN (gramicidin A shown) ]: “active”; `COC(=O)C1(C)CCCC2(C)c3ccc(C(C)C)cc3C(=O)CC12` (configuration not stated): “inactive”.
Consider `O=c1[nH][nH]c(=S)n1C1CC1`, for which the cytotoxicity call was “inactive”.
In the case of `C[C@@H]1CN([C@H](C)CO)C(=O)c2cc(NC(=O)Nc3ccccc3)ccc2O[C@@H](C)CCCCO[C@@H]1CN(C)Cc1ccc(Cl)c(Cl)c1`, the cytotoxicity call is “inactive”.
Consider `CCS(=O)(=O)CCn1c([N+](=O)[O-])cnc1C`, for which the cytotoxicity call was “inactive”.
Regarding `O=C(O)C1=CCCNC1`, the cytotoxicity call is “inactive”.
Next, `C[C@H]1CN([C@@H](C)CO)C(=O)c2cccc(NC(=O)CCCCCC(=O)Nc3ccccc3N)c2O[C@@H]1CN(C)Cc1ccc(-c2ccccc2)cc1`: “active”.
In the case of `C[C@H]1CN([C@@H](C)CO)C(=O)Cc2cc(NS(=O)(=O)c3ccc(F)cc3)ccc2O[C@@H]1CN(C)Cc1ccc(-c2ccccc2)cc1`, the cytotoxicity call is “active”.
As to `C[C@H](CO)N1C[C@H](C)[C@H](CN(C)C(=O)c2ccccc2)OCCCC[C@H](C)Oc2ccc(NS(=O)(=O)c3ccccc3)cc2C1=O`, the cytotoxicity call was “inactive”.
Next, `O=C(O)[C@H]1CCCNC1`: “inactive”.
Next, `COc1ccc(S(=O)(=O)N(C)C[C@@H]2Oc3ccc(NS(=O)(=O)c4ccc(F)cc4)cc3C(=O)N([C@@H](C)CO)C[C@@H]2C)cc1`: “inactive”; `O=C(C[C@@H]1CC[C@H](NC(=O)Nc2ccc3c(c2)OCO3)[C@H](CO)O1)NCCCN1CCOCC1`: “inactive”.
The value for `C[C@H]1CN([C@@H](C)CO)C(=O)c2cc(NC(=O)Nc3ccc(C(F)(F)F)cc3)ccc2O[C@H]1CN(C)Cc1ccc(-c2ccccc2)cc1` was “active”; that for `C[C@@H]1CN([C@H](C)CO)C(=O)c2cc(NC(=O)Nc3ccccc3)ccc2O[C@@H](C)CCCCO[C@H]1CN(C)Cc1ccncc1` was “inactive”; that for `C[C@@H]1CN([C@H](C)CO)C(=O)c2cc(NC(=O)Nc3ccccc3)ccc2O[C@H]1CN(C)Cc1ccc(-c2ccccc2)cc1` was “inactive”.
`CCCCCCCCC(=O)O`: the cytotoxicity call was “inactive”.
For `C[C@H]1CN([C@@H](C)CO)C(=O)Cc2cc(NS(C)(=O)=O)ccc2O[C@@H]1CN(C)Cc1ccc(C(F)(F)F)cc1`, the cytotoxicity call is “inactive”.
Regarding `C[C@@H]1CN([C@@H](C)CO)C(=O)c2ccccc2-c2ccccc2CO[C@H]1CN(C)S(=O)(=O)c1ccc(C(F)(F)F)cc1`, the cytotoxicity call was “inactive”.
For `Cc1ccccc1S(=O)(=O)N1C[C@@H](O)COC[C@@H]2O[C@H](CC(=O)N3CCOCC3)CC[C@H]21`, the cytotoxicity call is “inactive”.
